{
  "source": "ChEMBL document CHEMBL3988442",
  "about": "“University of Dundee, Small-Polar-MMV Screening Library” (2021)",
  "note": "Among all 48,000 compounds or so, about 13,000 (27%) showed an effect of 50% or more. This is one part of the list.",
  "data": [
    {"test_system": "Wolbachia pipientis", "test": "Anti-Wolbachia Cell-Based Screen", "assay_type": "functional", "parameters": "scale not given: in the data most compounds retested in dose-response had high values", "conditions": "5 µM", "units": {"Percent Effect": "%"}, "values": [
      {"smiles": "Cn1ncc2cnn(CC(O)COc3cccc4[nH]ccc34)c2c1=O", "note": "(centres undefined)", "Percent Effect": 26.41},
      {"smiles": "CN1C(=O)CCCC12CCCN(C(=O)c1ccc3c(c1)OCO3)C2", "note": "(centres undefined)", "Percent Effect": 103.5},
      {"smiles": "Cc1ncsc1CN1C[C@H](OCC(C)C)[C@H]2OCCC[C@H]21.O=C(O)C(F)(F)F", "Percent Effect": -14.06},
      {"smiles": "O=C(O)C(F)(F)F.O=C(c1ccco1)N1CC[C@@H]2CN(C3CCOCC3)CCO[C@@H]2C1", "Percent Effect": 107.9},
      {"smiles": "CSCC(C)(O)CNc1cccc(F)c1C(C)=O", "note": "(centres undefined)", "Percent Effect": 5.644},
      {"smiles": "O=C(COc1ccc2c(c1)CCC2)NS(=O)(=O)c1cncc(Br)c1", "Percent Effect": -16.45},
      {"smiles": "CCc1ccc(NC(=O)N2C[C@H]3C[C@H](C(=O)N4CCCC4)[C@@H](C2)O3)cc1", "Percent Effect": 103.5},
      {"smiles": "O=C(CCNC(=O)c1ccoc1)Nc1c(F)cccc1F", "Percent Effect": -2.292},
      {"smiles": "Cc1csc(N2CCN(CCc3ccccn3)CC2C)n1", "note": "(centres undefined)", "Percent Effect": 3.431},
      {"smiles": "O=C(Nc1ccccc1OCCc1ccccn1)N1CC[C@@H](O)C1", "Percent Effect": 116.1},
      {"smiles": "Cc1nccn1-c1ccc(CNC(=O)c2ccc[nH]2)cn1", "Percent Effect": 15.47},
      {"smiles": "CC(C)c1nccn1C1CCCN(C(=O)c2ccc3[nH]cnc3c2)C1", "note": "(centres undefined)", "Percent Effect": -5.197},
      {"smiles": "O=C(CN1CCN(c2ccnc3c(F)ccc(F)c23)CC1)NC1CC1", "Percent Effect": -1.102},
      {"smiles": "O=C(CC1CC1)NCc1cn2c(n1)CN(Cc1cccnc1)CC2.O=C(O)C(F)(F)F.O=C(O)C(F)(F)F", "Percent Effect": -16.83},
      {"smiles": "Cc1cc(NC(=O)N2CCC[C@@H]2CO)nn1-c1ccccc1Cl", "Percent Effect": -2.328},
      {"smiles": "CC(C)C(=O)N1CCN(c2cc(N(C)C)cnn2)CC1", "Percent Effect": 9.778},
      {"smiles": "Cc1ccc(CNC2CCCc3c2cnn3Cc2ccccc2)s1.Cl", "note": "(centres undefined)", "Percent Effect": 8.556},
      {"smiles": "O=C(C1CCCC1)N1CCCC(c2cccc(-n3ccnc3)n2)C1", "note": "(centres undefined)", "Percent Effect": 109.1},
      {"smiles": "O=C(c1ccc(-n2cnnc2)cc1Cl)N1CCCC(O)(CO)CC1", "note": "(centres undefined)", "Percent Effect": 1.549},
      {"smiles": "CCCOCC(=O)Nc1ncc(I)cc1C", "Percent Effect": -6.497},
      {"smiles": "O=C(Cc1ccccc1)N1Cc2nccn2CC(CN2CCCC2)C1.O=C(O)C(F)(F)F", "note": "(centres undefined)", "Percent Effect": 14.72},
      {"smiles": "CN(CCCN1CCCC1)[C@@H]1c2ccccc2C2(CCNCC2)[C@H]1O", "Percent Effect": 1.656},
      {"smiles": "Cc1ncsc1CN1CCC2(CC1)CC(=O)N(Cc1ccc(Cl)cc1)C2", "Percent Effect": -0.4744},
      {"smiles": "O=C(Cc1ccc2c(c1)CCC2)NC1CCN(Cc2ccccc2)CC1", "Percent Effect": 7.244},
      {"smiles": "Cc1cccc(C(C(=O)N2CC(c3ccccn3)C2)N(C)C)c1", "note": "(centres undefined)", "Percent Effect": -0.3127},
      {"smiles": "O=S1(=O)C[C@@H]2[C@H](C1)N(Cc1ncc[nH]1)CCN2CC1CC1", "Percent Effect": -14.64},
      {"smiles": "Cn1cc(C(=O)N2C[C@@H]3CN(S(C)(=O)=O)CCO[C@@H]3C2)cn1", "Percent Effect": 95.46},
      {"smiles": "O=C(Nc1ccc(N2CCCC2)nc1)N1CCc2sccc2C1", "Percent Effect": 6.616},
      {"smiles": "CC(C)N(C)CCNC(=O)N(C)CC1CCOCC1", "Percent Effect": -11.44},
      {"smiles": "Cc1ccccc1NC(=O)N1CC[C@@H]2CN(CC(C)C)S(=O)(=O)[C@@H]2CC1", "Percent Effect": -60.79},
      {"smiles": "CCOC(=O)c1ccc(Nc2ccc(OC)c(N3CCCC3=O)c2)nc1", "Percent Effect": -0.2575},
      {"smiles": "CCN(CC)CCn1cc(NC(=O)c2ccccc2OC)cn1", "Percent Effect": 7.312},
      {"smiles": "Cc1nc2c(c(NC(C)C)n1)CCN(C(=O)c1cc[nH]n1)CC2.O=C(O)C(F)(F)F", "Percent Effect": -4.947},
      {"smiles": "O=C(O)C(F)(F)F.c1ccc(OCc2nnn3c2CN(c2ncccn2)CCC3)nc1", "Percent Effect": -15.4},
      {"smiles": "Cc1ccc(CN2C[C@H]3C[C@H](C(=O)NCC4CC4)N(C)[C@H]3C2)o1", "Percent Effect": 105.7},
      {"smiles": "O=C(c1cnc(O)cn1)N1C[C@@H]2CC[C@H](C1)N(Cc1ccccc1)C2", "Percent Effect": 93.73},
      {"smiles": "Cc1ccc(S(=O)(=O)N2CCCC3(CCCN3S(C)(=O)=O)C2)cc1F", "note": "(centres undefined)", "Percent Effect": 98},
      {"smiles": "CNC(=O)C(CCSC)NC(=O)c1ccc2ccccc2n1", "note": "(centres undefined)", "Percent Effect": 4.672},
      {"smiles": "Cc1cnn(CC2CCCN2CC(=O)Nc2nncs2)c1", "note": "(centres undefined)", "Percent Effect": 1.96},
      {"smiles": "Cc1nn(C)c(N2CCOCC2)c1CNCc1ccc(N(C)C)nc1", "Percent Effect": 80.75},
      {"smiles": "O=C(COCC1CC1)NCC(c1ccccc1)N1CCc2sccc2C1", "note": "(centres undefined)", "Percent Effect": 1.717},
      {"smiles": "CNC(=O)[C@@H]1C[C@H]2CN(C(=O)c3ccco3)C[C@H]2N1C.O=C(O)C(F)(F)F", "Percent Effect": -16.64},
      {"smiles": "Cc1nc(-c2ccc(Cl)cc2)n(CC(=O)NC(C)C)c(=O)c1CCO", "Percent Effect": 129.7},
      {"smiles": "O=C(Cc1cccc(O)c1)NCCNc1nccc(C(F)(F)F)n1", "Percent Effect": -3.193},
      {"smiles": "CN(C)CC(=O)N1CCC2(CC(=O)N(c3cccc(C#N)c3)C2)C1.O=C(O)C(F)(F)F", "note": "(centres undefined)", "Percent Effect": -15.58},
      {"smiles": "COCC(=O)N1CC[C@@H]2CN(Cc3cccnc3)S(=O)(=O)[C@@H]2CC1", "Percent Effect": 104.6},
      {"smiles": "OCCC1CN(c2ncnc3[nH]cnc23)CCN1Cc1cccs1", "note": "(centres undefined)", "Percent Effect": 9.965},
      {"smiles": "Cc1ccc2c(c1)C(NC(=O)N(C)C)CC21CCN(CC2CC2)CC1.O=C(O)C(F)(F)F", "note": "(centres undefined)", "Percent Effect": 116.9},
      {"smiles": "CCOc1ccc(CN2CCCC(c3cc4ncccc4[nH]3)C2)cc1", "note": "(centres undefined)", "Percent Effect": 111.1},
      {"smiles": "Cc1ccc(CNC(=O)NCc2csc(C)n2)cn1", "Percent Effect": -1.986},
      {"smiles": "CC1c2ncc(Cn3cncn3)n2CCN1C(=O)C1CCOCC1", "note": "(centres undefined)", "Percent Effect": -2.006},
      {"smiles": "CCOCC(=O)NC(C#N)c1cnn(-c2ccccc2)c1", "note": "(centres undefined)", "Percent Effect": 0.4784},
      {"smiles": "Cc1nonc1CN(C)Cc1nc(-c2ccccc2Cl)oc1C", "Percent Effect": -14.91},
      {"smiles": "O=C(Nc1ccccc1)N1CCc2nc(C(=O)N3CCCC3)sc2CC1", "Percent Effect": 124.8},
      {"smiles": "O=C([C@@H]1CCCO1)N1CCC(Cn2cc(-c3ccsc3)nn2)CC1", "Percent Effect": -13.58},
      {"smiles": "Cc1cnn(C2(C(=O)O)CCN(c3ccncc3F)CC2)c1", "Percent Effect": 13.66},
      {"smiles": "CNC(=O)CCNC(=O)c1cc(Br)c2c(c1)OCCO2", "Percent Effect": 13.5},
      {"smiles": "CC1(C)CC(CN2CCC3(CCC(=O)N(CCO)C3)CC2)CCO1", "note": "(centres undefined)", "Percent Effect": -24.07},
      {"smiles": "O=C(O)C(F)(F)F.c1coc(CN2CCCn3c(nnc3Cn3cccc3)C2)c1", "Percent Effect": 110.6},
      {"smiles": "Cc1cc(NC(=O)C(C)Nc2ccn(Cc3ccccn3)n2)on1", "note": "(centres undefined)", "Percent Effect": -74.41},
      {"smiles": "CSCC(=O)N1CCOC(c2nc(C)n[nH]2)C1", "note": "(centres undefined)", "Percent Effect": 81.74},
      {"smiles": "Fc1cccc(N2CCCC3(C2)CN(c2cnccn2)CCO3)c1", "note": "(centres undefined)", "Percent Effect": 1.052},
      {"smiles": "CCCc1nc(N(C)Cc2cnc(NC)nc2)c2cnn(C)c2n1", "Percent Effect": 3.632},
      {"smiles": "Cc1ncccc1C(=O)Nc1cccc2c1C(=O)NC2", "Percent Effect": -1.694}
    ]}
  ]
}
